From ChEMBL document CHEMBL4513216, “Probing the Open Global Health Chemical Diversity Library for Multistage-Active Starting Points for Next-Generation Antimalarials” (ACS Infect Dis, 2020)
In all, about 69,000 compounds went through this assay and about 8,600 (12%) showed an effect of 50% or more. What follows is part of a selection rich in strong results, with near analogues and random picks from the rest.

system: Plasmodium berghei; test: Screen against P. berghei liver stage (PbLuc), transformed with Luciferase, at 10uM; format: functional, HepG2; details: tested at 10 uM

SMILES | INHIBITION [%]
CC(C)Oc1cccc(F)c1C(C(=O)O)N(C)Cc1ccon1 (stereo not given) | 71.2
COc1cc(I)c(Cl)cc1C(=O)N(C)CC(C)(C)O | 29
O=C(COC1CCCC1)NCCc1noc(-c2ccccn2)n1 | -13.1
CN(c1ccncn1)C1CC2(CCN(C(=O)CCc3cccs3)C2)C1 (stereo not given) | 37.5
CS(=O)(=O)c1ccccc1C(=O)NCCCN1CCc2ccccc2C1 | 52.1
CNC(=O)CN(C)c1nc(-c2ccncc2)nc2c1CCN(C(C)=O)C2 | 31.8
O=C(Cn1ccc2ccccc21)NCc1ccc(C(=O)O)cc1 | 15.8
Cc1nn(C)c(Cl)c1C1CCCN1CC(=O)N1CCOCC1 (stereo not given) | 33.6
CCc1cc(CN(C)Cc2nc(-c3sccc3C)oc2C)on1 | 1.37
Cc1cnn(CC2CCCCN2CC(=O)N(C)Cc2ccc(C)o2)c1 (stereo not given) | 53.4
CC(C)N1CCCC(C(=O)N2CCc3c(nc(CC4CC4)[nH]c3=O)C2)C1 (stereo not given) | 26.9
CC(C)c1noc(CCC(=O)NCC2CC2)n1 | 38.5
CCc1nc(CSC2CCCN(c3cnn(C)c3)C2=O)cs1 (stereo not given) | 29
COC[C@@]12CCC[C@@H]1CN(C(=O)COc1ccccc1OC)C2 | 19.5
Cc1nn(C)c(Cl)c1S(=O)(=O)N(C)c1ccc(Cl)cn1 | 14.4
Cc1nc(CN2C(=O)CC3(CCN(C(N)=O)CC3)c3ccccc32)cs1 | 36.4
Cc1nc(Nc2ccc(Cl)cn2)sc1C(=O)NC(C)C | -86.5
Cn1c(=O)oc2ccc(Nc3ncc(C#N)cc3Cl)cc21 | 42.1
Cc1ncnc2c1CCN(C(=O)Cc1ccccn1)CC2 | 14.1
c1ccc(O[C@@H]2CO[C@@]3(CCCN(CC4CCOCC4)C3)C2)nc1 | 32.2
CN(C)CCN1CCC2(CCCN(Cc3cccn3C)C2)C1=O (stereo not given) | 33.1
O=C(NCC1CCCO1)C1CCN(Cc2nc(C3CC3)no2)CC1 (stereo not given) | 40.2
CC(=O)NCc1cc2n(n1)CCN(Cc1ccccc1OC(F)(F)F)C2 | 53.8
NC(=O)c1ccc2c(c1)nc1n2CCN(Cc2ccccc2)C1 | 16.6
CC[C@H](C)Nc1ncc(-c2ccn(C3CCN(C(C)=O)CC3)n2)cn1 | 24.8
O=C(NCc1ccco1)[C@@]12CCO[C@@H]1CCN(c1ncccn1)C2 | 27.6
CN(CCc1ccccn1)C1CCCN(Cc2noc(C3CC3)n2)C1 (stereo not given) | 24.1

SMILES | INHIBITION [%]
Cc1ccc(O)c(CNC2CCc3nc(C(C)C)nn3C2)n1 (stereo not given) | 15.8
CN1CCN(Cc2cccc(NCc3ncc[nH]3)c2)CC1 | -13.9
COc1nc2c(cc1C(=O)N1CC[C@H](CO)[C@@H](O)C1)CCC2 | 61
CCN1CC(NC(=O)Nc2nc(C)n(C(C)C)n2)CC1=O (stereo not given) | 64.4
Cn1cc(CC2CCN(C(=O)NCc3csc(C4CC4)n3)C2)cn1 (stereo not given) | 11.8
CCC1CCC(CNC(=O)c2c[nH]c(=O)c(Cl)c2)CC1 (stereo not given) | 4.35
CN1C[C@@H](C(=O)NC2CCCC2)[C@@]2(COc3ccc(F)cc3C2=O)C1 | 23.85
CCN(CC)c1nc(Nc2cccc(C(C)O)c2)nc2ccccc12 (stereo not given) | 87.2
CC(=O)Nc1nc(C(=O)NCCOc2ccc(C)cc2)cs1 | 49.2
Cc1cc(NC(=O)CCN2CCCC2Cn2cncn2)no1 (stereo not given) | 56.3
Cc1nc(CN2CCN(C(C)c3nc(C(C)C)no3)CC2)oc1C (stereo not given) | 6.7
CCNc1ncc(CN2C[C@@H]3CC[C@H]2CN(C(=O)C2CCC2)C3)cn1 | 60.4
Cc1n[nH]c(CCC(=O)N2CCOC(Cc3ccc(F)cc3)C2)c1C (stereo not given) | 55.4
CO[C@@H]1CN(c2ccccc2)S(=O)(=O)[C@@]12CCN(C(=O)N(C)C)C2 | 51.7
Cc1occc1C(=O)N1CCn2c(COCC3CC3)cnc2C1C (stereo not given) | 39.3
CC(C)(O)CCc1cccc(C(=O)N2CCC3(CCOCC3)CC2)c1 | -147
CCOc1ccc2cc(C(=O)NCCC(=O)N(C)C)[nH]c2c1 | -5.22
CN(c1ccc(CNC(=O)c2c[nH]c(=O)c(Cl)c2)cc1)C1CCCCC1 | 77.6
Fc1ccc(N2CCCN(c3ccc(Cn4ccnc4)cn3)CC2)cc1 | 92.8
CCCc1n[nH]c(C2CN(C(=O)c3ccc4c(c3)COC4)CCO2)n1 (stereo not given) | 15.5
CCn1cc(CN(C)C(=O)c2cccc(CCC(C)(C)O)c2)cn1 | 7.11
COc1cccc(CC(=O)N2Cc3nccn3CC(CN(C)C)C2)c1 (stereo not given) | 40.8
Cc1cc(C)c(CNC(=O)NCCNc2ccccn2)c(=O)[nH]1 | 46.1
CCn1ncc2c1CCCC2NCc1cccc2c1OCCO2 (stereo not given) | 18.6
Cc1ccc(S(=O)(=O)N2CCOCC2C(N)=O)c(F)c1 (stereo not given) | 27.4
CC(=O)Nc1ccc2nc(CN(C)Cc3snnc3C)ccc2c1 | 11.4
CN(CC(N)=O)Cc1csc(-c2ccc(F)cc2)n1 | -0.991

SMILES | INHIBITION [%]
CC(=O)Nc1nc(CN2CCOC(Cn3cccn3)C2)cs1 (stereo not given) | 31.3
Cc1nccn1CCC1CCCCN1Cc1ccc(O)cc1Cl (stereo not given) | 1.37
Cn1nccc1C(=O)Nc1cc(C(F)(F)F)c[nH]c1=O | 17.68
c1cncc(C2COC3(CCN(Cc4nccs4)CC3)C2)c1 (stereo not given) | 36.2
O=c1c2ccc(Cl)cc2ncn1CCCN1CCCCC1CO (stereo not given) | 22.9
Cc1occc1C(=O)N1CCCC2(CCN(c3ccccc3)C2=O)C1 (stereo not given) | -54.5
COc1ccc(-c2nnc(SC(C)C(=O)NC3CC3)[nH]2)c(OC)c1 (stereo not given) | 37.1
Cc1nc2n(n1)CC(NCc1csc(-c3ccsc3)n1)CC2 (stereo not given) | 22.55
Nc1nc2c(c(NC(=O)Nc3ccc(Cl)c(Cl)c3)n1)CCCC2 | -10.3
c1coc(-c2nc(CNCCn3cccn3)cs2)c1 | 21.5
Cc1ccc(CN2C[C@H](OCCN(C)C)[C@H]3OCCC[C@H]32)o1 | -102
O=C(c1cnc(O)cn1)N1CCCC1c1nc2cc(F)ccc2[nH]1 (stereo not given) | 17.5
CC1CCN(C(=O)[C@@H]2C[C@H]3OCC[C@H]3N(Cc3ccoc3)C2)CC1 | 59
Cc1cc(NC(=O)N(C)CCN2CCN(c3ccccc3)CC2)on1 | 35.5
CC(C)c1nnc2n1CC(CNCc1nnc(C(C)(C)C)o1)CC2 (stereo not given) | 3.77
Cn1ncc(-c2cc(-c3cccc(O)c3)nc(N)c2C#N)c1C1CC1 | 80
O=C(c1ccccc1)N1CCS(=O)(=O)[C@@H]2CCNCC[C@@H]21 | 38.2
CS(=O)(=O)c1cccc(C(=O)NCc2nc3cc(F)ccc3[nH]2)c1 | 64.5
Cc1nnc(C2Cc3ccccc3CN2Cc2c(C)noc2C)o1 (stereo not given) | 19.5
CC(C)c1cc(CSCCC(=O)O)no1 | -46.4
Cc1ccc(CN2CCc3onc(C(=O)Nc4cccnc4)c3C2)o1 | -12.2
COc1cc([C@@H]2N[C@H](c3nccs3)Cc3ccsc32)cc(OC)c1OC | 47.2
CS(=O)(=O)CCCSCc1cc(F)cc(Br)c1 | 31.2
Cn1ccnc1C(O)c1ccccc1N1CCN(Cc2cccs2)CC1 (stereo not given) | 15.605
Cc1cnn(CC2CCCCN2c2ncnc3ccccc23)c1 (stereo not given) | -34.6
CC(C)CN1C(=O)C2(CCN(CC3CCOCC3)C2)c2ccccc21 (stereo not given) | 71.9
Cn1cncc1CN1CCOC(Cc2ccccc2)C1 (stereo not given) | -54.1

SMILES | INHIBITION [%]
O=C(N[C@@H]1CC[C@@H](N2CCCC2)[C@@H]1O)c1cc2cccc(F)c2[nH]1 | -0.232
COc1ccccc1OCC(=O)NS(=O)(=O)c1ccc(Cl)cc1F | 29.5
COC(=O)c1ccc(CNCc2cn(C)nc2C)cc1 | 70.8
COCc1ccc(CN2CCC(O)(Cn3ccc4ncccc43)CC2)o1 | 38.7
O=C([C@@H]1CSCN1)N1CC2(CCNCC2)c2cc(Cl)ccc21 | 38.5
O=C(NCC1CCOCC1)[C@@H]1C[C@@H]2[C@@H](CCN2Cc2ccoc2)O1 | 12.5
CC(C)c1nc(CN(C)Cc2ccc(O)c(Cl)c2)cs1 | 17.1
CC(=O)N1CCCCC[C@@H]2[C@@H]1[C@H](c1cccc(F)c1)CN2C(=O)C1CC1 | 35.85
O=C1C(Sc2nnnn2C2CC2)CCN1c1ccccc1Cl (stereo not given) | 11.4
O=C(c1c(F)cccc1F)N1CCOCC1 | 30.45
CN(C)c1nccc(NCc2cc(-c3cccs3)n[nH]2)n1 | 18.9
CN(Cc1cccnc1)C[C@H]1OC[C@@H]2CCN(C(=O)C3CC3)C[C@@H]21 | 54.8
Cc1nn(C)cc1S(=O)(=O)N(C)[C@@H]1CCC[C@@H](n2ccnc2)[C@@H]1O | 23
CC(c1cccc(S(N)(=O)=O)c1)N(C)CCc1ccccc1 (stereo not given) | 33.6
O=C(Nc1nc2c(s1)CN(S(=O)(=O)C1CC1)CC2)c1cccc(Cl)c1 | 26
CC(c1ccccc1)n1cc2nc(N(C)C)[nH]cc-2c1=O (stereo not given) | 15.7
COc1cccnc1NC(=O)COc1c(C)cccc1C | 36.5
CC(C)C(=O)N1CCN(c2ncnc3cc4c(cc23)OCCO4)CC1 | 2.69
Cc1nc(C(=O)N2CCOCC2)cc(N2CCC(C(N)=O)CC2)n1 | 56.1
CC[C@H](C)Nc1ncc(-c2cccc(NC(=O)CNC)c2)cn1 | -21.1
O=C(c1cccc(F)c1)N1CCOC(c2nc(-c3ncccn3)no2)C1 (stereo not given) | 13.1
O=C1OCCC1N1CCN(c2ccccn2)CC1 (stereo not given) | 59.3
CC(SCc1cc(Br)cc2cccnc12)C(N)=O (stereo not given) | 58.1
Cc1nccc(-c2cccc(-c3ccn(CC4CCNC4)n3)c2)n1 (stereo not given) | 47.2
